Drawing on PubChem BioAssay (NCI), this text covers growth for 40 compounds.

This is part of a sample that, as a whole, favours compounds with a hit. Of some 83,000 tested, about 20% had one in any assay.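 Step 1: grow cells in 96-well plates. Step 2: add test compound at a single concentration. Step 3: incubate 48 h. Step 4: record percent growth.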 Activity calls are given as the source filed them.

The test concerns EKVX NSCLC. The test can be described thus: NCI-60 one-dose screen, 48 h (100 = growth as untreated, 0 = no growth, -100 = all killed). Conditions: 10 µM. The method, then: Growth inhibition of the EKVX human Non-Small Cell Lung tumor cell line is measured as a screen for anti-cancer activity. Cells are grown in 96 well plates and exposed to the test compound for 48 hours. Compounds are tested at a single concentration, which is 10^-5 M for most compounds. The reported endpoint is percent growth (GI% or GIPRCNT), where numbers from 0 - 100% represent growth inhibition, and numbers from -100% - 0 represent cell death. For example, a value of 40 represents 60% growth inhibition. A value of 0 means no net growth occurred over the course of the experiment. A value of -40 indicates 40% of cells at the beginning of the experiment died by the end of the experiment. A value of -100 means all cells are dead at the end of the experiment.
NCI-60 Human Tumor Cell Lines Screen was performed using the standard one-dose NCI protocol, which is described in more detail at https://dtp.cancer.gov/discovery_development/nci-60/default.htm.
Compounds with GIPRCNT values below 10 were considered active. Activity score was based on GIPRCNT using the following formula: […]
Score is 0 for GIPRCNT values of 100 or above, 50 for GIPRCNT values of 0, and 100 for GIPRCNT values of -100.
In the case of `O=c1cc(-c2ccccc2)oc2cc(OCCCNCc3ccccc3)cc(O)c12`, the growth was 8.87% (active).
The value for `CCN1CCN(c2ccc(NC(=O)Nc3ccc4c(c3F)CCN4c3ccnc(C(=O)NC)c3)cc2C(F)(F)F)CC1` was -76.9% (active).
The same measure for `CCCCCCCCCCCCCCCCCCCC(=O)NCCc1c[nH]c2ccc(OC(=O)NOCCOCCOCCOCCOCCOCCOCCOCCOCCOCCOCCOCCOCCOCCOCCOCCOCCOCCOCCOCCOCCOCCOC)cc12`: 35.6% (inactive); for `COc1cc2c3c(n(CCCNC(C)C)c(=O)c2cc1OC)-c1nc2c(cc1C3=O)OCO2`: 87.6% (inactive); for `CS(=O)(=O)Nc1ccc(-c2ccc3c(c2)ncn3-c2ccc(NC(=O)Nc3ccc(Br)cc3)cc2)cc1`: -0.46% (active).
The same measure for `CN1CCN(c2ccc(Nc3nc(NCCNC(=O)c4ccc(C(F)(F)F)cc4)c4sccc4n3)cc2)CC1`: 59.7% (inactive); for `COc1ccc(CCN2C(=O)/C(=C/c3csc(C#N)n3)SC2=S)cc1`: 20% (inactive).
Turning to `CN1C(=O)N(C)C2SC(N/N=C/c3cccs3)=NC21` (stereo not given), the growth is 56.2% (inactive).
In the case of `CN1C(=O)N(C)C2SC(N/N=C/c3ccccc3)=NC21` (stereo not given), the growth is 90.7% (inactive).
As to `O=C(CS(=O)(=O)c1oc(-c2ccc(Cl)cc2)nc1S(=O)(=O)c1ccc(Cl)cc1)N1CCOCC1`, the growth was 83.5% (inactive).
In the case of `CN1C(=O)/C(=C/c2ccc3ncsc3c2)NC1=NC12CC3CC(CC(O)(C3)C1)C2`, the growth is 12.3% (inactive).
The value for `C=C1CCC2C3(C)COC(c4cccc(F)c4)OC3CCC2(C)C1CC(O)C1=CCOC1=O` (stereo not given) was 87.9% (inactive).
The value for `Cc1ccn2c(C(=O)c3ccccc3)cc(-c3cc(-c4ccc(N(C)C)cc4)c(C#N)c(N)n3)c2c1` was 88.6% (inactive); that for `Clc1cccc(N/N=C/c2c[nH]c3ccccc23)n1` was 32.4% (inactive).
The same measure for `O=C(NO)c1ccc(CNC(=O)[C@H]2Cc3c([nH]c4ccccc34)[C@H](c3ccc(Cl)cc3)N2)cc1`: 25% (inactive); for `COc1ccc2c(c1)N=C(C(=O)O)/C2=C/c1sc(Nc2ccc(O)cc2)nc1O`: 75.1% (inactive); for `Cc1ccc(F)cc1N/C=c1\s/c(=C(\C#N)C(=O)Nc2ccccc2)n(-c2ccccc2)c1=O`: 86.7% (inactive).
For `O=C(CSc1nnc(-c2c[nH]c3ccccc23)n1-c1ccccc1)c1ccccc1`, the growth is 68.4% (inactive).
The same measure for `CONC[C@]1(C)C=C2C(=O)[C@](C)(O)C3(CC3)C(C)=C2[C@H]1O`: -45.3% (active).
In the case of `C#CCNC(=O)CCC(=O)OC[C@]12CC[C@@H](C(=C)C)[C@@H]1C1CC[C@@H]3[C@@]4(C)CCCNC(C)(C)[C@@H]4CC[C@@]3(C)[C@]1(C)CC2` (stereo not given in full), the growth was 2.91% (active).
The value for `O=C(CSc1nnc(-c2ccc3nc(-c4ccc(Cl)cc4)[nH]c3c2)o1)Nc1ccc(Cl)cc1` was 5.97% (active); that for `N[C@@H](CSSC[C@H](N)C(=O)Nc1ccc(OCC2CCCC2)cc1)C(=O)Nc1ccc(OCC2CCCC2)cc1` was -90.2% (active); that for `Cc1ccc(/C=C/C(=O)c2ccc(S(=O)(=O)NCCNc3nc(Nc4ccc(F)cc4)nc(N(C)C)n3)cc2)cc1` was 30.7% (inactive).
The value for `CC1=C(c2cc(-c3ccc(Cl)cc3)c(C#N)c(N)n2)C(c2ccccc2)NC(=S)N1` (stereo not given) was 98.6% (inactive); that for `OCCCNc1oc(-c2ccccc2)nc1[P+](c1ccccc1)(c1ccccc1)c1ccccc1` was 14.3% (inactive).
The value for `CCCS(=O)(=O)c1oc(-c2ccc(F)cc2)nc1S(=O)(=O)c1ccc(F)cc1` was 82.8% (inactive).
With `N#Cc1c(NC(=O)c2ccc(C(F)(F)F)cc2)sc2c1CCC(=O)C2`, the growth is -42.6% (active).
Turning to `O=c1cc(-c2ccccc2)oc2cc(OCCCCNCc3ccccc3)cc(O)c12`, the growth is 25.1% (inactive).
The value for `O=C1CCC(N2Cc3cc(NC(=O)COc4ccccc4)ccc3C2=O)C(=O)N1` (stereo not given) was 78.6% (inactive); that for `O=C(c1ccc(O)cc1)C1[C@H](c2ccccc2Br)[C@@H](c2ccccc2)NC12C(=O)Nc1ccc(Br)cc12` (stereo not given in full) was 32% (inactive).
The same measure for `COc1ccc(-c2cc(-c3cc(C(=O)c4ccccc4)n4ccc(C)cc34)nc(N)c2C#N)cc1`: 81.2% (inactive); for `CC1=C2C(=C[C@@](C)(CO)[C@@H]2O)/C(=N\N)[C@](C)(O)C12CC2`: -44.2% (active).
The value for `COc1cc2c3c(n(CCCn4ccnc4)c(=O)c2cc1OC)-c1nc2c(cc1C3=O)OCO2` was 91.6% (inactive); that for `CCCn1c(=O)c2[nH]c(-c3ccc(OCc4nc5ccc(F)cc5[nH]4)cc3)nc2n(CCC)c1=O` was 34.4% (inactive); that for `COc1ccc(C(=O)Nc2ccc(-c3ccc4c(c3)NC(=O)/C4=C\c3ccc[nH]3)cc2)cc1` was 7.85% (active).
`CN1CCN(Cc2ccc(C(=O)Nc3cccc(Nc4ccc5c(O)cccc5n4)c3)cc2C(F)(F)F)CC1`: the growth is -45.6% (active).
`COc1cccc(C(N)=Nc2ccc(OCCCCCCn3cncn3)cc2)c1`: the growth was 42% (inactive).
The value for `C#Cc1ccc(S(=O)(=O)Nc2cccc(-c3csc(NC(C)=O)n3)c2)cc1` was 57.9% (inactive); that for `CNC(=O)c1cc(-c2ccc(NC(=O)Nc3ccc(C)cc3)cc2)nc2cccnc12` was 99.4% (inactive).
The value for `CC1(c2ccccc2)NC(=O)N(CC(=O)Nc2ccc(C(=O)/C=C/C=C/c3ccccc3)cc2)C1=O` (stereo not given) was 71.6% (inactive).
